Source: publication PMC7862700, “An all-to-all approach to the identification of sequence-specific readers for epigenetic DNA modifications on cytosine”

Legend:
Experiment in all cases: DAPPL (digital affinity profiling via proximity ligation, sequencing); 10 mM Tris-HCl pH 7.5, 50 mM NaCl, 1 mM DTT, 4% glycerol, room temperature, 30 min; GST-TFs on glutathione beads, 16-mer random dsDNA library, 0.1% formaldehyde crosslink after washing; high values mean tight binding
Settings in all cases: protein: recombinant; tags: N-terminal GST; dsDNA, one strand shown
[1] = molecular target: T1, ELK1 (Homo sapiens, UniProt P19419 1-428)
T1 sequence: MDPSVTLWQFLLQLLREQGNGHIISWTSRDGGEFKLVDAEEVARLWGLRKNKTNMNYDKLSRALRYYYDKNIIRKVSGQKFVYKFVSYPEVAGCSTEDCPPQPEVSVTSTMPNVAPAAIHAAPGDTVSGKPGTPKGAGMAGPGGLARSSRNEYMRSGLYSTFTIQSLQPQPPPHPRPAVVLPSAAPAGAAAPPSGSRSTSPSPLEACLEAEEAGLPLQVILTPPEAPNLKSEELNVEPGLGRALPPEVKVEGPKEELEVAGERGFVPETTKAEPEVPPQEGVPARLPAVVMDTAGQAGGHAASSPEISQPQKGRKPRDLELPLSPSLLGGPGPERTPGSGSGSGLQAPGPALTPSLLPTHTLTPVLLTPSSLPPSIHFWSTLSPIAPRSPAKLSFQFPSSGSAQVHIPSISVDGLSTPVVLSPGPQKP
Method in brief: (§1)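 Binding signal is each hexamer's read frequency for a factor divided by its frequency in the tag-only sample. The factors were GST-fused human transcription factors from yeast, captured on glutathione beads, DNA-barcoded and pooled with that sample. Pools were incubated with 200 nmole of a random double-stranded 16-mer DNA library in Tris/NaCl/DTT/glycerol buffer at room temperature for 30 min, then washed, crosslinked with 0.1% formaldehyde, proximity-ligated with BsaI/T4 ligase (1 h, 37 °C), PCR-amplified and sequenced on an Illumina NextSeq500.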

[2] = molecular target: T2, GABPA (Homo sapiens, UniProt Q06546 1-454)
T2 sequence: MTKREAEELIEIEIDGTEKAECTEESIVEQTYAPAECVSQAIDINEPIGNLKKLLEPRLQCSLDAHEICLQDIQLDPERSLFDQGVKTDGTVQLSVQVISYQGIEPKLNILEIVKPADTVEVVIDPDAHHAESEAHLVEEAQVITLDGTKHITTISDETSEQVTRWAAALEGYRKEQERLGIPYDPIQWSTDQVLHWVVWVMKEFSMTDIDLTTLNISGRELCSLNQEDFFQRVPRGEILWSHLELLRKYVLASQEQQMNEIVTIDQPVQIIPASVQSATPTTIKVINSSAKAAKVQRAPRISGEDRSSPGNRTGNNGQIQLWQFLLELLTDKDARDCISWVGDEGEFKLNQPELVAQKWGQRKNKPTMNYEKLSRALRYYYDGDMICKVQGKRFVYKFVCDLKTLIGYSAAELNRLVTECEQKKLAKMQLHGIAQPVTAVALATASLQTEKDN
Method in brief: as §1

[3] = molecular target: T3, ERG (Homo sapiens, UniProt P11308 1-479)
T3 sequence: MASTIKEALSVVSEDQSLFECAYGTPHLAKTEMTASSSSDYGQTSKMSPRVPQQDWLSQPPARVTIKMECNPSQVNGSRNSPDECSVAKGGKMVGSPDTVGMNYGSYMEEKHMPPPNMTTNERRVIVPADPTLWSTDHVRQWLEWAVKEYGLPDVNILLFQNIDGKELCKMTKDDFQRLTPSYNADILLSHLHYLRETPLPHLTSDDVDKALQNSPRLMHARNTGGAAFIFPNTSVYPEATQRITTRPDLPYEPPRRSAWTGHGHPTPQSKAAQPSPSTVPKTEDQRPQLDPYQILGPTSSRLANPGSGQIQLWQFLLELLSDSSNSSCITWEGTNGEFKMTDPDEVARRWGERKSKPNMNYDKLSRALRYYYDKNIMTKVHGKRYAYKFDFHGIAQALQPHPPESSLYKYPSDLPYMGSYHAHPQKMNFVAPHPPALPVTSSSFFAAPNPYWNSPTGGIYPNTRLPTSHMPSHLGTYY
Method in brief: as §1

[4] = molecular target: ELF1 (Homo sapiens, UniProt P32519 1-619)
Method in brief: as §1

[5] = molecular target: T4, EHF (Homo sapiens, UniProt Q9NZC4 1-300)
T4 sequence: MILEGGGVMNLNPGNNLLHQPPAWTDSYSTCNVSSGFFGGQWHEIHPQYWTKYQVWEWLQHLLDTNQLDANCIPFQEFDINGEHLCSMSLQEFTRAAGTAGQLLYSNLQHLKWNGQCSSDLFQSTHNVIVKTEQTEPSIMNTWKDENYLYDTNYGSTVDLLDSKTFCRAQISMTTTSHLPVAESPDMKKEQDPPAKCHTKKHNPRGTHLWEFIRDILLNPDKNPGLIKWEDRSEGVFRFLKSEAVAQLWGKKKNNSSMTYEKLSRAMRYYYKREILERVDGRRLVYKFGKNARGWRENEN
Method in brief: as §1

[6] = molecular target: SPIB (Homo sapiens, UniProt Q01892 1-262)
Method in brief: as §1

[7] = molecular target: T5, FEV (Homo sapiens, UniProt Q99581 1-238)
T5 sequence: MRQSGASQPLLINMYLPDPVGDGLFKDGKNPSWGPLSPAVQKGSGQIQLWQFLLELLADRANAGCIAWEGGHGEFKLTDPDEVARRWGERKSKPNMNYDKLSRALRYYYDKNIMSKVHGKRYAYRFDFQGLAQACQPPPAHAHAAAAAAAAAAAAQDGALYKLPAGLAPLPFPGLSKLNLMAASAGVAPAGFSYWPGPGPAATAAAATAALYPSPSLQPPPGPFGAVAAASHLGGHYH
Method in brief: as §1

[8] = molecular target: ETV5 (Homo sapiens, UniProt P41161 1-510)
Method in brief: as §1

[9] = molecular target: T6, ELK4 (Homo sapiens, UniProt P28324-2 1-405)
T6 sequence: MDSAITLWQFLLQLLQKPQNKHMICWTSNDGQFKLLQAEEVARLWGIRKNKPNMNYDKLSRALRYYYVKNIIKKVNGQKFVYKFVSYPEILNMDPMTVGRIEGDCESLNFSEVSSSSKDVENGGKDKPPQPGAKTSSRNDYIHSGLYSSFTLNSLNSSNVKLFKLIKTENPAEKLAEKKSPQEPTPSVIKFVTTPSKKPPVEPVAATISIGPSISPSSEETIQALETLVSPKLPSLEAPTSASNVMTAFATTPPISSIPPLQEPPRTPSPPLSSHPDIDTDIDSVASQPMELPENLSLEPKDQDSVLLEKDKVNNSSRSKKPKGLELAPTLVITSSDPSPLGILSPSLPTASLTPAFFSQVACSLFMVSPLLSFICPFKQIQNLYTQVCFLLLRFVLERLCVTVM
Method in brief: as §1

Sequence of ELF1 (P32519 whole entry): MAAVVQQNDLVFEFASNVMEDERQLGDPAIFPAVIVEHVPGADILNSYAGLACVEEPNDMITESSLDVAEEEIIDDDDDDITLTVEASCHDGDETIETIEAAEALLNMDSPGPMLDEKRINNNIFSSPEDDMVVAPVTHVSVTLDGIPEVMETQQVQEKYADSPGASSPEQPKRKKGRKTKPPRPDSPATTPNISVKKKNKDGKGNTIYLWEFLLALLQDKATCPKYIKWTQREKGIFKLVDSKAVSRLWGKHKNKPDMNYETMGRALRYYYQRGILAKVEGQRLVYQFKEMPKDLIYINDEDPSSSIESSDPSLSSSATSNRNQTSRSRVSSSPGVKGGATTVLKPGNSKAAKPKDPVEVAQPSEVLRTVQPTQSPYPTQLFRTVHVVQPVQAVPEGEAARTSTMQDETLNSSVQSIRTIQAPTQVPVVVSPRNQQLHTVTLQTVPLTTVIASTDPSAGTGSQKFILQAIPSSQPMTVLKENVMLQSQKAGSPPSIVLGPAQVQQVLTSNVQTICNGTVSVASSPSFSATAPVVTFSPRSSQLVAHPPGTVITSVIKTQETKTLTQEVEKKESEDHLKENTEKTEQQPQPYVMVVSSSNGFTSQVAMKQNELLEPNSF
Sequence of SPIB (Q01892 whole entry): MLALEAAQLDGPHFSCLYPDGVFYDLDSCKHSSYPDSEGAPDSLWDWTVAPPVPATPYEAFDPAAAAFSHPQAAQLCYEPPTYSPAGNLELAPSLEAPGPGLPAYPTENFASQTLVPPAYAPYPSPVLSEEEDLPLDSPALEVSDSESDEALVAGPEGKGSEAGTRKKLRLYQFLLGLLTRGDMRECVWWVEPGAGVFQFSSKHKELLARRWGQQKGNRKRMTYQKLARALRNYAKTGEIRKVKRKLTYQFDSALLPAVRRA
Sequence of ETV5 (P41161 whole entry): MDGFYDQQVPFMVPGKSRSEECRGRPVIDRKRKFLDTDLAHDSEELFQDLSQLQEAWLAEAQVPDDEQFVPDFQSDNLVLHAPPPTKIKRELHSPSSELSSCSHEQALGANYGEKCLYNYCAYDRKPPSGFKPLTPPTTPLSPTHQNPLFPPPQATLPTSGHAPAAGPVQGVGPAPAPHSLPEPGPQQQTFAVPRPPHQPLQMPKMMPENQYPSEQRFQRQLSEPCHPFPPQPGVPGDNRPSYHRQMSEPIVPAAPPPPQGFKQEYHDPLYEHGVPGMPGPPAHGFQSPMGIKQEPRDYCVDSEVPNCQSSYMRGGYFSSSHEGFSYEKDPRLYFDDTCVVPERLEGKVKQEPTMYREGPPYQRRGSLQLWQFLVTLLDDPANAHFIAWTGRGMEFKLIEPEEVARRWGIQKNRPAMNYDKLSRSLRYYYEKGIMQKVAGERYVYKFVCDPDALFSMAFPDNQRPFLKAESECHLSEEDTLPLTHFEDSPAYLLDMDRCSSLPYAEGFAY

TGTAAG was tested, and the binding signal [1] was 1.06 fold enrichment (6-mer frequency, TF over GST control), the binding signal [2] was 1.03 fold enrichment (6-mer frequency, TF over GST control) and the binding signal [3] was 1.07 fold enrichment (6-mer frequency, TF over GST control). The binding signal [4] was 1.11 fold enrichment (6-mer frequency, TF over GST control), the binding signal [5] was 1.16 fold enrichment (6-mer frequency, TF over GST control) and the binding signal [6] was 1.06 fold enrichment (6-mer frequency, TF over GST control). The binding signal [7] was 1.06 fold enrichment (6-mer frequency, TF over GST control), the binding signal [8] was 1.08 fold enrichment (6-mer frequency, TF over GST control) and the binding signal [9] was 1.06 fold enrichment (6-mer frequency, TF over GST control).
